Anthrax LF inh2 – blocks Bacillus anthracis lethal factor protease | multiplex microsphere protease cleavage assay, LF | inhibition, % at 10 µM | 360,000 compounds, 0.12% hits | AID 588501; further: plate controls were buffer without enzyme for full effect and enzyme alone for no effect
BoNT-F LC inh – BoNT F light chain protease inhibition; Multiplex microsphere protease cleavage assay, flow cytometry; inhibition, % at 10 µM; 360,000 compounds, 0.22% hits; in the data active means inhibition above about 35%, passing the limit was not always enough; inconclusive means no clear call, values can overlap the other calls; further: plate controls were buffer without enzyme for full effect and enzyme alone for no effect
MazEF act – MazEF (E. coli) toxin RNase activation | P0AE70 | AID 504720 | FAM/BHQ RNA-DNA oligo cleavage fluorescence, 5 h | 350,000 compounds, 0.32% hits | activation, % at 20 µM; in the data active means activation above about 50%
Target sequence (P0AE70 whole entry, looked up): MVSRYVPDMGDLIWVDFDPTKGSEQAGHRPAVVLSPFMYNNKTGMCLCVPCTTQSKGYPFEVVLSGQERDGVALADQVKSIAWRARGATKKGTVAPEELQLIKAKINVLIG
Bead autofluor – flagged as autofluorescent in microsphere protease counterscreen | compound autofluorescence counterscreen, microsphere flow cytometry; active compounds read high | fluorescence intensity (concentration not given with the values) | 360,000 compounds, 3.1% hits | AID 624483; in the data active means fluorescence intensity above about 16000; inconclusive means no clear call, values can overlap the other calls
BoNT-A LC inh2 – BoNT A light chain protease inhibition; 360,000 compounds, 0.17% hits; inhibition, % at 10 µM; AID 588499; multiplex microsphere protease substrate cleavage, flow cytometry; further: plate controls were buffer without enzyme for full effect and enzyme alone for no effect
Active calls of the source: *; i = inactive; u = inconclusive; x = no result shown. This is a sample that favours compounds with a hit; in the whole collection about 3.7% have one here. Unless noted, no stated cut-off is given here; in the data, active means inhibition above about 30%; inconclusive means no clear call, values can overlap the other calls; inactive means below that.

SMILES	Anthrax LF inh2	BoNT-F LC inh	MazEF act	Bead autofluor	BoNT-A LC inh2
O=C(Nc1nnc(C2=COCCO2)o1)c1ccc([N+](=O)[O-])cc1	-0.5	-7.2	-1.5	6658	-3.0
CCCN(CC(=O)Nc1ccccc1OC)C(=O)CC1CCCC1	1.1	-0.7	5.9	u	2.5
COc1ccc(OC)c(NC(=O)c2cc3ccccc3o2)c1	-4.3	-32.3	12.7	3336	0.2
FC(F)(F)c1cccc(Cn2nnnc2-c2ccc(Cl)cc2)c1	0.4	-2.0	3.3	22919*	-0.9
O=C(NCc1ccc2c(c1)OCO2)c1ccc(-n2cnnn2)cc1	1.4	0.2	-1.1	16294*	u
COc1ccccc1C(=O)Nc1ccc2c(c1)CN(Cc1cnc(C)s1)CC2	-6.7	-12.7	6.8	5583	-5.2
O=C1NC(=O)[C@]2(Cc3ccccc3N3CCN(c4ccccc4)CC32)C(=O)N1c1ccccc1 (stereo not given in full)	-2.6	-5.1	7.1	24028*	-2.1
O=C(c1ccc(C(=O)N2CCCc3ccccc32)s1)N1CCCc2ccccc21	2.8	1.9	-1.8	9169	0.5
CCCN(C(=O)C1CCN(S(=O)(=O)c2ccc(OC)c(OC)c2)CC1)C1CCS(=O)(=O)C1 (stereo not given)	0.0	1.2	1.3	5993	2.1
O=C(Nc1ccc(N2CCOCC2)cc1)c1csc([C@H]2C[C@H](O)[C@@H](CO)O2)n1	-1.7	3.9	x	2901	-0.2
CCc1cc2c(SCC(=O)NC3CCCC3)ncnc2s1	-0.7	-2.1	-5.5	2901	-0.4
CC(=O)Oc1ccccc1C(=O)C=Cc1cccc([N+](=O)[O-])c1	-9.1	-10.2	9.4	4005	-0.1
CN(C)CCCNCCCNC(=O)c1ccncc1	-7.6	-0.5	2.3	21704*	1.3
Cc1nc(C(F)(F)F)c(C(=O)NC(=O)Nc2ccccc2)s1	-1.2	0.0	1.6	16731*	-1.1
Cc1ccc(Oc2ccc(NC(=O)c3ccco3)cc2)cc1	-5.7	-1.5	-6.4	16687*	-0.7
COc1ccc2c(C)cc(SCC#N)nc2c1	-1.6	-3.0	11.0	16543*	1.5
Cc1onc(-c2c(F)cccc2Cl)c1C(=O)Nc1cccc2nsnc12	-1.0	1.0	4.0	22508*	1.3
Cn1c(SCCCC(=O)c2ccc(F)cc2)nnc1-c1ccncc1	1.3	1.5	4.8	3301	0.1
O=C1C2ON(c3ccccc3)C(c3ccncc3)C2C(=O)N1c1ccc(Br)cc1 (stereo not given)	2.1	-1.2	-5.0	20513*	u
CCOc1ccc(OCc2ccc(C(=O)N3N=C(C(F)F)CC3(O)C(F)F)o2)cc1 (stereo not given)	-3.6	-3.3	-3.7	17666*	-4.1
O=C(NCC(=O)N1CCN(c2ccccc2F)CC1)c1ccco1	0.1	2.8	10.5	5347	0.7
CC(C)N1CCC(C)(C(=O)Nc2ccc(-n3cccc3)cc2)C1 (stereo not given)	-3.1	-14.7	x	4511	-0.3
CCOc1ccc(C(=O)Nc2cnn(Cc3ccc(Cl)c(Cl)c3)c2)cc1	-1.4	-0.7	16.5	16229*	0.9
CS(=O)(=O)N1CCCC(C(=O)Nc2ccc(F)c(F)c2)C1 (stereo not given)	-8.2	-13.3	-0.6	3543	-0.1
O=C(COc1ccc(Br)cc1)NNC(=O)c1ccc(-n2cncn2)c([N+](=O)[O-])c1	-2.1	1.4	1.9	8724	1.7
SMILES	Anthrax LF inh2	BoNT-F LC inh	MazEF act	Bead autofluor	BoNT-A LC inh2
CC1CCCCN1C(=O)Cn1c(=O)n(CCC(=O)NCc2ccco2)c(=O)c2sccc21 (stereo not given)	-1.4	3.8	-3.3	19227*	2.5
Cc1ccc(Cn2nc(C(=O)Nc3ccc(Br)cc3)cc2C)cc1	-8.5	7.9	2.7	3229	-2.4
CCCCN1C(=O)/C(=C/C=C2\Oc3ccccc3N2CC)SC1=S	-8.7	-3.3	i	14747	-1.5
COc1ccc(CN(C(=O)c2ccco2)c2ccccc2)cc1	-6.7	-11.1	-3.4	2840	-1.0
Cc1cc(C)c(OCC(=O)OCC(=O)NNC(=O)c2ccccc2F)c(C)c1	0.1	-8.3	4.1	5841	-1.2
COc1cc(C)ccc1S(=O)(=O)NC(=O)C1(C)CCN1C(=O)Cc1ccc(C(C)(C)C)cc1 (stereo not given)	0.8	-8.4	x	2931	-0.6
Cn1c(=O)[nH]c(=O)c2c1nc(CN1CCN(c3cccc(Cl)c3)CC1)n2CCc1ccccc1	-2.4	-8.6	-5.0	16970*	-2.5
CCOC(=O)N1CCN(C(=O)CCc2c(C)nc3nc(C)nn3c2C)CC1	-2.3	-4.5	8.0	8151	-0.2
CCOC(=O)C1C(=O)C=C(c2ccc(C)cc2)CC1c1ccccc1 (stereo not given)	-2.1	-3.7	-0.2	4728	-0.9
COc1ccc2c(C)cc(SC3CCOC3=O)nc2c1 (stereo not given)	-2.7	-16.1	7.3	2298	-2.1
CCc1ccc(C(=O)N2CCCC2)s1	-0.7	-3.1	0.2	16597*	u
CC(C)C(=O)Nc1ccc(C(=O)NNC(=O)NC2CCCCC2)cc1	-9.7	11.4	-20.9	17675*	u
CCOC(=O)C1=C(c2ccccc2)NC(=O)NC1c1ccc(OC)c(OC)c1 (stereo not given)	-6.2	4.5	-6.4	4201	0.0
COc1ccccc1Nc1nnc(SCC(=O)N2CCCC2)s1	0.4	0.6	4.8	23377*	u
COc1ccc(NC(C)=O)cc1NC(=O)CSc1nnc(-c2ccncc2)n1C	-4.9	1.0	0.9	21036*	u
CCOC(=O)N1CCN(C(=O)CCCn2c(=S)[nH]c3ccccc3c2=O)CC1	-1.7	6.8	-6.3	3846	0.0
CCOC(=O)C(C)n1cnc2c(nnn2Cc2ccc(C)cc2)c1=O (stereo not given)	-0.5	-0.1	-16.4	20875*	u
N#Cc1ccsc1NC(=O)COC(=O)C1=NNC(=O)CC1	-0.6	-4.0	-14.8	8423	1.7
O=C(NCCCN1CCOCC1)c1c(F)cccc1F	-0.6	-3.8	-9.5	21499*	u
CCOC(=O)C(CCSC)NC(=O)CN (stereo not given)	-1.0	-2.2	4.6	22429*	0.2
COc1ccc(OCC(=O)NNC(=O)Cn2c(=O)cnc3ccccc32)cc1	-1.0	2.9	-11.8	u	4.4
Cc1ccc(C(=O)NCCNc2ccc(Cl)cc2[N+](=O)[O-])o1	-2.9	-4.3	0.7	22948*	u
CC(C)(C)C(=O)COC(=O)c1ccc2c(c1)C(=O)N(Cc1ccco1)C2=O	8.9	8.4	-2.1	3703	-1.7
COc1ccc(OC)c(-c2csc3nnc(SCC(=O)Nc4ccc(NC(C)=O)cc4)n23)c1	-1.0	-3.4	0.3	20934*	-0.7
Cn1c(-c2ccc3c(c2)OCO3)cnc1NCc1cccc(Cl)c1	-0.1	8.6	-2.1	9450	0.6
Cc1ccc(CCN2CC(C(=O)NCCCOC(C)C)CC2=O)cc1 (stereo not given)	-3.3	3.8	4.0	21642*	3.3
COc1cccc(CC(C(=O)Nc2cc(C)ccc2C)c2nn[nH]n2)c1OC (stereo not given)	0.6	0.5	-18.2	22565*	0.6

Bioassay records deposited in PubChem by several laboratories.
